p53 reactivation = mutant p53 re-activation in reporter cells | H1299 p53-A138V BP100-luciferase reporter, luminescence, 24 h | Potency, µM (series often up to 92.2 µM), for the others: top-dose activity change, positive = activation, most hits filed as activators | 320,000 compounds, 0.063% hits | AID 504706; further: % of control where 0% means no effect; nearly all actives have a fitted effect of over 45% in size
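H1299 (p53-null), stable ts p53-A138V + BP100-Luc; 1000 cells/well, Opti-MEM/10% FBS; cpd 4 pt, 1:5; 24 h, 37 deg C, 5% CO2; detection reagent 10 min RT; luminescence.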
SMN2 splice enh = increases expression of the SMN2 splice variant | 210,000 compounds, 2.8% hits | HEK293 SMN2-luciferase splicing reporter, luminescence, 30-36 h | Potency, µM (top dose mostly 46.1 µM), without a hit: at the highest dose activity change, positive = activation, actives largely listed as activators; further: % of control where 0% means no effect; nearly all actives have a fitted effect of over 55% in size
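HEK293 cells carry an SMN2 minigene-luciferase reporter in which exon 7 inclusion puts luciferase in frame. Cells were seeded at 2000 cells/well, attached for 10-12 hours, then exposed to compounds for 30-36 hours at 37C before ONE-Glo luminescence.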
FLuc modulator = firefly luciferase modulation, counter-screen for miR-21 project. purified FLuc, Km substrates, luminescence inhibition. Potency, µM (doses to about 57.5 µM), without a hit: at the highest dose activity change, negative = inhibition, usual class: inhibitors. 360,000 compounds, 6.9% hits. AID 588342. P08659;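 further: plate controls were vehicle for no effect and reference inhibitor for full effect; nearly all actives have a fitted effect of over 55% in size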
Target sequence (P08659 whole entry, looked up): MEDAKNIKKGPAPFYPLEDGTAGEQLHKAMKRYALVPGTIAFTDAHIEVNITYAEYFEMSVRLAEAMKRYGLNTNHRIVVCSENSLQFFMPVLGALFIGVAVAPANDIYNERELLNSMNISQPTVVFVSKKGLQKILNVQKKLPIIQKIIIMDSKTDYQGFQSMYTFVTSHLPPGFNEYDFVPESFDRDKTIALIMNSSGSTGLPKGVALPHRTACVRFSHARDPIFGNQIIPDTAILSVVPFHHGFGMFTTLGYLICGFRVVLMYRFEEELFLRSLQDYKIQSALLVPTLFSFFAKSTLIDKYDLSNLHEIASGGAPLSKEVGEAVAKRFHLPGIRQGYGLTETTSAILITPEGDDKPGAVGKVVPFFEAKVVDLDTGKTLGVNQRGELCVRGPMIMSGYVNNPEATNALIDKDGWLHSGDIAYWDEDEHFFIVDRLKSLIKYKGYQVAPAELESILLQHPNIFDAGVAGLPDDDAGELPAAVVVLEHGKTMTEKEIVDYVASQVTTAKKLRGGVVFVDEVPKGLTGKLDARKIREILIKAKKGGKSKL
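Biochemical qHTS of compounds, final roughly 60 µM downward over six points, against 10 nM purified firefly luciferase using Km concentrations of substrates (10 uM D-luciferin, 10 uM ATP) in Tris acetate pH 7.5 buffer; luminescence output.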
NPC1 prom act = activators of NPC1 promoter | Huh7 NPC1 promoter luciferase reporter, 24 h | 320,000 compounds, 2.4% hits | Potency, µM (highest dose often 9.22 µM), for inactives: at the highest dose activation, usual class: activators; further: % of control where 0% means no effect; nearly all actives have a fitted effect of over 60% in size
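NPC1 promoter–luciferase Huh7 cells; 24 h compound; luminescence.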
Rab9 prom act = activators of Rab9 promoter. Potency, µM (top dose mostly 9.22 µM), for inactives: at the top dose activation, negative = inhibition, hits mostly activators. 320,000 compounds, 2.8% hits. Huh7 Rab9 promoter-luciferase reporter, luminescence, 24 h. AID 485297; further: % of control where 0% means no effect; nearly all actives have a fitted effect of over 60% in size
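Huh7 cells stably carrying a Rab9 promoter-luciferase reporter, 1500 cells per well in OP-MEM I with 10% FBS, treated with compound 24 hours at 37C. Luciferase activity read by luminescence after 10 minutes with Amplite reagent.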
ELG1 genotoxic = inducers of genotoxicity in HEK293T ELG1-luciferase cells; 330,000 compounds, 1.3% hits; HEK293T ELG1-luciferase reporter, luminescence, 16 h; Potency, µM (top dose mostly 46 µM), for the others: top-dose activity change, positive = activation, most hits filed as activators; AID 504466; further: % of control where 0% means no effect; nearly all actives have a fitted effect of over 60% in size
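Cells (2,000/well) expressing the ELG1-luciferase fusion are dosed by pin tool and kept 16 hr at 37 °C, 5% CO2. Signal comes from ONE-Glo luciferase reagent after 30 min at room temperature.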
Numbers without * were called inactive; [ ] = another dose, or the depositor's remark. The list is not random: actives were taken first. Their share in the collection is about 7.4%. The call rests on the fitted dose curve; in most records, active means well fitted curve in the direction sought with a large enough effect; inconclusive means small, poorly fitted or top-dose-only effect, or another doubt; inactive means no such curve, though single readings can be large; an effect the other way counts as inactive or inconclusive. Potency means the concentration at half of the fitted maximal effect.

For O=C(CCN1C(=O)c2ccccc2C1=O)Nc1ccc(-c2nc3ccccc3o2)cc1 the results were p53 reactivation 2%, SMN2 splice enh 8.9µM*, FLuc modulator 2%, NPC1 prom act 2.2µM*, Rab9 prom act 1.4µM* and ELG1 genotoxic 1.5µM*.
Screening COC(=O)C1=C(C(=O)OC)[C@@H]2N(Cc3ccccc3)c3ccccc3[C@@]23C[C@@H](C(=O)OC)N(S(=O)(=O)c2ccc(C)cc2)C3=N1 returned SMN2 splice enh -6%[9.22 µM].
Screening Cc1cccc(-c2nc3scc(CCNS(=O)(=O)c4ccc(Oc5ccccc5)cc4)n3n2)c1 returned FLuc modulator -1%.
Screening CC(=O)c1cccc(NS(=O)(=O)c2ccc(NC(=O)N3CCCCC3)cc2)c1 returned p53 reactivation -12%, FLuc modulator 0%, NPC1 prom act -26%, Rab9 prom act -24% and ELG1 genotoxic 0%.
`COc1ccc(CCNC(=O)c2ccc3c(c2)CCN3S(=O)(=O)c2ccccc2)cc1OC` gave SMN2 splice enh -28% and FLuc modulator -7%.
COc1cc(/C=C2\OC(=O)c3c(OC)cccc32)ccc1O was read as p53 reactivation 6%, SMN2 splice enh -13%, FLuc modulator 3.4µM*, NPC1 prom act inconclusive, Rab9 prom act inconclusive and ELG1 genotoxic 10µM*.
For c1ccc(N2CC3CCc4ccccc4C3=N2)cc1 (stereo not given) the results were p53 reactivation 45µM*, FLuc modulator 8.5µM*, NPC1 prom act inconclusive, Rab9 prom act 3.2µM* and ELG1 genotoxic inconclusive.
For Cc1ccc(C)c(CSc2nc3ccncc3n2CC(=O)Nc2ccc(N(C)C)cc2)c1 the results were SMN2 splice enh -29% and FLuc modulator inconclusive.
Screening CCOC(=O)c1[nH]c2c(c1Cc1ccccc1)C(=O)CC(c1ccc(OC)cc1)C2 (stereo not given) returned SMN2 splice enh -9% and FLuc modulator 1%.
Screening Cc1cccc(C(=O)Nc2ccc(NC(=O)c3ccccc3)cc2)c1 returned p53 reactivation inconclusive, FLuc modulator 24µM*, NPC1 prom act -1%, Rab9 prom act -1% and ELG1 genotoxic -6%.
CN(C)c1ccc(Nc2nc(N)c3ccccc3n2)cc1 was read as FLuc modulator 0.19µM*, NPC1 prom act inconclusive, Rab9 prom act 0.1µM* and ELG1 genotoxic inconclusive.
For CCCN(CCC)C(=O)Cn1c(=O)n(-c2cccc(C(F)(F)F)c2)c(=O)c2c(C)c(C)sc21 the results were SMN2 splice enh -2% and FLuc modulator -1%.
For Cc1cccc(NC(=O)CN2C(=O)COc3ccc(S(=O)(=O)Nc4ccccc4)cc32)c1C the results were FLuc modulator -10%.
For Cn1c(CNc2ccccc2)nc2ccccc21 the results were p53 reactivation inconclusive, SMN2 splice enh 18µM*, FLuc modulator 19µM*, NPC1 prom act 4µM*, Rab9 prom act 3.2µM* and ELG1 genotoxic inconclusive.
CC(C)C(=O)Nc1ccc2nn(-c3ccc(F)cc3)nc2c1 was read as p53 reactivation 1%, FLuc modulator 0.85µM*, NPC1 prom act 0.11µM*, Rab9 prom act 0.089µM* and ELG1 genotoxic inconclusive.
`C/C(=N\Nc1nc2ccccc2[nH]1)c1ccc(C)o1` gave p53 reactivation inconclusive, SMN2 splice enh 18µM*, FLuc modulator 11µM*, NPC1 prom act 22%, Rab9 prom act inconclusive and ELG1 genotoxic inconclusive.
For O=C(O)c1cccc(-n2sc3ccccc3c2=O)c1 the results were p53 reactivation inconclusive, FLuc modulator inconclusive, NPC1 prom act 1%, Rab9 prom act 1% and ELG1 genotoxic 0%.
For COc1ccc2nc(NC(=S)NC(=O)c3ccco3)sc2c1 the results were p53 reactivation 30%, SMN2 splice enh 7.9µM*, FLuc modulator 0.67µM*, NPC1 prom act 3.2µM*, Rab9 prom act 1µM* and ELG1 genotoxic inconclusive.
COc1cccc(C(=O)Nc2ccc(-c3cn4cccnc4n3)cc2)c1OC was read as SMN2 splice enh -10% and FLuc modulator -6%.
Screening O=C(/C=C/c1ccc(Cl)c([N+](=O)[O-])c1)Nc1cccc(NC(=O)c2ccco2)c1 returned p53 reactivation inconclusive, SMN2 splice enh 25%, FLuc modulator inconclusive, NPC1 prom act -31%, Rab9 prom act -3% and ELG1 genotoxic -2%.
Cc1cc(OCC(=O)Nc2ccc3c(c2)OCCO3)cc(C)c1Cl was read as p53 reactivation 3%, SMN2 splice enh 10%, FLuc modulator inconclusive, NPC1 prom act 4%, Rab9 prom act 1% and ELG1 genotoxic 1%.
`O=C(CC(=O)Nc1ccccn1)Nc1ccccn1` gave p53 reactivation 6%, SMN2 splice enh -5%, FLuc modulator 0%, NPC1 prom act 0%, Rab9 prom act -3% and ELG1 genotoxic 0%.
O=C(CN1C(=O)c2ccccc2S1(=O)=O)N1CCCCC1 was read as p53 reactivation inconclusive, FLuc modulator 2%, NPC1 prom act inconclusive, Rab9 prom act 2.5µM* and ELG1 genotoxic 16µM*.
Screening CCCCc1ccc(NC(=O)Nc2cccnc2)cc1 returned p53 reactivation 24%, FLuc modulator 6µM*, NPC1 prom act inconclusive, Rab9 prom act inconclusive and ELG1 genotoxic inconclusive.
Screening Cc1ccccc1Nc1c(-c2ccsc2)nc2c(C)cccn12 returned SMN2 splice enh 13µM* and FLuc modulator inconclusive.
COc1cccc(-n2c(SCC(=O)Nc3cccc(Cl)c3)nc3c(oc4ccccc43)c2=O)c1 was read as SMN2 splice enh -5% and FLuc modulator 1%.
`N=c1oc2ccccc2cc1C(=O)Nc1ccc(F)cc1` gave p53 reactivation inconclusive, FLuc modulator 0.85µM*, NPC1 prom act 0.79µM*, Rab9 prom act 0.5µM* and ELG1 genotoxic 5.2µM*.
`O=c1c2ccccc2c(/C=N/c2n[nH]c(CCCO)n2)c(O)n1-c1ccccc1Cl` gave p53 reactivation -4%, SMN2 splice enh 5%, FLuc modulator 17µM*, NPC1 prom act -2%, Rab9 prom act -2% and ELG1 genotoxic 1%.
